Screening data (PubChem BioAssay)
DAGLB inh – blocks human DAGLB lipase activity; inhibition, % at 5.17 µM; HEK293T DAGLB membrane lysate, EnzChek fluorogenic substrate; actives 0.059% (n = 340,000); Q8NCG7; AID 504411; in the data active = inhibition above about 34%;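 also: 0% = enzyme with vehicle and 100% = wells lacking enzyme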
Target sequence (Q8NCG7 whole entry, looked up): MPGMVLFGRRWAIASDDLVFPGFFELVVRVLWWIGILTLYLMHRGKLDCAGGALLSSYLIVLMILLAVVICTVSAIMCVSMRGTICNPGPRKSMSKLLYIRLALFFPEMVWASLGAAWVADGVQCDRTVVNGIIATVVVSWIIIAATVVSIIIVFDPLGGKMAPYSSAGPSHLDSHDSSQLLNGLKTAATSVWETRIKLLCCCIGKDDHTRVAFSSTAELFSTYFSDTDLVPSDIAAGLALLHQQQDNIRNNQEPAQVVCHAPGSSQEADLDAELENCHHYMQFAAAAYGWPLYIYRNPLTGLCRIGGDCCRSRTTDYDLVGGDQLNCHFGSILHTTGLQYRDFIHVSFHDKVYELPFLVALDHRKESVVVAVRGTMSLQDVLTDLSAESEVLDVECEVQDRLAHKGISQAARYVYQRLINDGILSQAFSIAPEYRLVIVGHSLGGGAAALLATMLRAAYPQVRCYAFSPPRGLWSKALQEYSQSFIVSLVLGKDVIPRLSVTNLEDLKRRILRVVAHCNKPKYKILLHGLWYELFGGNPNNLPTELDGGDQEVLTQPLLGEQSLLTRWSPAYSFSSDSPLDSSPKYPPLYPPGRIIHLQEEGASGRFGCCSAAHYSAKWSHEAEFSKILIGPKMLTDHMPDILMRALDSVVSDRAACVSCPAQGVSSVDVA
Neddyl block – cullin neddylation inhibition; P61081+Q13564; TR-FRET cullin neddylation, biochemical; inhibition, % at 25 µM; actives 0.58% (n = 360,000); AID 651699; in the data active = inhibition above about 36%
sPLA2-III inh – Blocks human group III sPLA2 activity; inhibition, % at 12.2 µM; AID 743126; Q9NZ20; QFRET BODIPY PC-A2 liposome hydrolysis, fluorescence; actives 0.56% (n = 370,000);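 active = inhibition above mean plus 3 SD of compounds lying within the high and low control bounds, cut at about 19% in these data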;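 also: 0% = median of test compound wells and 100% = no enzyme DMSO wells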
NadD block – inhibitors of Staphylococcus aureus NadD; purified NadD enzyme, colorimetric absorbance read-out; inhibition, % at 20 µM; actives 0.78% (n = 360,000); AID 602399; in the data active = inhibition above about 26%
ARNT-TACC3 inh – disrupts binding between human ARNT and TACC3. AID 623870. inhibition, % at 9.99 µM. Q9Y6A5. actives 0.66% (n = 390,000). AlphaScreen His-ARNT PAS-B/GST-TACC3 binding, luminescence; TACC3 fragment carries E629A point mutation;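 active = mean inhibition of replicates at least 50% and at least half of replicates each reaching 50%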;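 also: 0% = complete ARNT plus TACC3 wells and 100% = ARNT alone without TACC3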
Numbers without * were called inactive; · = no result shown; + = active, no number. In the library only some 2% were active in any assay of this set; here they are far more common.

SMILES	DAGLB inh	Neddyl block	sPLA2-III inh	NadD block	ARNT-TACC3 inh
c1cc2c(cc1Nc1nc(-c3ccc4c(c3)OCO4)cs1)OCCO2	-2	7	6	40*	0
CC(=O)N(C)C[C@H]1Oc2ncc(-c3cccc(F)c3)cc2C(=O)N([C@H](C)CO)C[C@@H]1C	·	·	·	·	2
CC(=O)Nc1ccc(NC(=S)Nc2ccc(F)cc2)cc1	0	0	5	2	·
CCN=c1scc(C)n1/N=C/c1cc(Br)c(O)c(OC)c1	4	26	5	35*	21
CCC(=O)Nc1ccc2c(c1)OC[C@H](C)N(C(=O)CN(C)C)C[C@H](C)[C@H](OC)CN(C)C2=O	·	·	·	·	8
CCC(=O)N[C@@H]1CC[C@@H](CCn2cc(CN(C)C)nn2)O[C@H]1CO	·	·	·	·	0
O=C(CNC(=O)c1ccco1)N/N=C/c1ccc(O)cc1O	-1	-5	3	8	27
O=C(O)C1C2C=CC(C2)C1C(=O)NCCCN1CCCC1=O (configuration not stated)	0	-1	1	-5	-21
COc1cc(/C=N/NC(=O)C(Cc2c[nH]c3ccccc23)NC(=O)OCC(C)C)cc([N+](=O)[O-])c1O (configuration not stated)	18	-40	-41	24	22
O=C1CCC(=O)c2ccc3c4c(ccc1c24)CC3	2	49*	-12	1	3
C[C@H]1CN([C@@H](C)CO)S(=O)(=O)c2ccc(/C=C/c3ccccc3)cc2O[C@@H]1CN(C)C(=O)Nc1ccc(F)cc1	·	·	·	·	-3
S=C(N/N=C/c1ccc(Br)cc1)N1CCCCC1	-2	2	3	0	38*
C[C@@H]1CN([C@H](C)CO)C(=O)c2cc(-c3ccc(C#N)cc3)cnc2O[C@H]1CN(C)C(=O)Nc1ccc(C(F)(F)F)cc1	·	·	·	·	-3
CCC(=O)N(C)C[C@H]1Oc2ncc(-c3ccccc3C)cc2C(=O)N([C@H](C)CO)C[C@H]1C	·	·	·	·	-10
COc1cccc2sc(Nc3nc(-c4ccccn4)cs3)nc12	2	-20	·	35*	45*
COCCn1c(C)cc(/C=N/NC(=O)c2cc3ccccc3cc2O)c1C	3	50*	·	35*	·
C[C@H]1CN([C@@H](C)CO)C(=O)c2cccc(NC(=O)c3cnccn3)c2O[C@H]1CN(C)C(=O)Nc1ccc(C(F)(F)F)cc1	·	·	·	·	-1
Cc1ccc(NC2=C(NCCO)C(=O)c3ccccc3C2=O)cc1	8	-44	-2	3	48*
O=c1c2ccccc2ncn1-c1cccc([N+](=O)[O-])c1	-1	-24	20*	-4	15
C[C@@H]1CCCCO[C@H](CN(C)S(=O)(=O)c2ccc(F)cc2)[C@@H](C)CN([C@@H](C)CO)C(=O)c2cc(NC(=O)Nc3cccc4ccccc34)ccc2O1	·	·	·	·	0
COCC(=O)N1CCCCN2[C@H](CO)[C@H](c3ccc(C#Cc4cccnc4)cc3)[C@@H]2C1	·	·	·	·	5
CN(CCOc1ccc(Cl)cc1)C(=O)c1cc(-c2ccco2)nc2ccccc12	-2	62*	-1	-1	3
Cc1noc(C)c1S(=O)(=O)N(C)C[C@H]1OCCCC[C@@H](C)Oc2ccc(NS(=O)(=O)c3ccc(Cl)cc3)cc2C(=O)N([C@@H](C)CO)C[C@@H]1C	·	·	·	·	13
CC1(C)Cc2c(sc3c2c(=N)n(Cc2ccco2)c(=O)n3Cc2ccccc2)CO1	-2	-3	1	26	18
COc1cc(/C=N\NC(=O)c2sc(N)nc2C)cc(OC)c1OC	0	-4	-1	-4	49*
SMILES	DAGLB inh	Neddyl block	sPLA2-III inh	NadD block	ARNT-TACC3 inh
CC(C)(O)[C@H]1Cc2cc3ccc(=O)oc3cc2O1	-2	·	3	-4	-3
Cc1nonc1C(=O)N/N=C/c1ccncc1	0	-8	4	-4	-3
CN1c2ccc(-c3ccc(F)cc3)cc2[C@@H]2[C@@H](CCN2S(=O)(=O)c2ccc(F)cc2)[C@H]1CO	·	·	·	·	13
O=C(NNC1=C(C(=O)C(F)(F)F)CCC1)c1ccccc1O	-5	-8	7	-5	63*
CCC(=O)Nc1ccc2c(c1)OC[C@@H](C)N(C(=O)Cc1cccnc1)C[C@@H](C)[C@H](OC)CN(C)C2=O	·	·	·	·	-3
O=C(N/N=C/c1ccc2c(c1)OCO2)c1sc2cc(Cl)ccc2c1Cl	-1	3	11	21	-5
CCOC(=O)C1=C(C)N=c2s/c(=C/c3cccc([N+](=O)[O-])c3O)c(=O)n2C1c1cc(OC)c(OC)c(OC)c1 (configuration not stated)	8	-13	1	24	74*
COc1ccc(S(=O)(=O)Nc2ccc3c(c2)C(=O)N([C@H](C)CO)C[C@@H](C)[C@H](CN(C)Cc2ccc(Cl)c(Cl)c2)OCCCC[C@H](C)O3)cc1	·	·	·	·	0
O=C(O)CN1C(=O)/C(=C\c2cc(Br)ccc2OCc2ccc(Cl)cc2Cl)SC1=S	9	-5	·	36*	1
C=CC[C@H](O)c1ccc(O)c(F)c1	·	·	·	·	-10
CSc1cnc2c(=O)n(C)c(=O)[nH]c2n1	-1	48*	-2	3	31
CCOCCCNC(=O)CCCC1=NS(=O)(=O)c2ccccc2N1	0	9	6	-2	+
CCOc1ccccc1-n1c(SCC(N)=O)nnc1-c1ccc(O)cc1	-2	0	-1	-5	54*
O=C(C[C@@H]1C[C@@H]2c3cc(NC(=O)CC4CC4)ccc3O[C@@H]2[C@@H](CO)O1)NCc1ccccc1F	·	·	·	·	-7
N/C(=N\NS(=O)(=O)c1ccc(Cl)cc1)c1ccccn1	-1	17	11	-4	43*
COCc1cn(CC[C@@H]2CC[C@@H](NC(=O)c3ccncc3)[C@H](CO)O2)nn1	·	·	·	·	-1
COc1ccc(-c2cc(C(=O)Nc3cc(C)n(Cc4ccc(Cl)cc4)n3)no2)cc1OC	-6	47*	·	-9	-1
CO[C@@H]1CN(C)C(=O)c2ccc(NC(=O)C3CC3)cc2OC[C@@H](C)N(C(=O)c2ccccc2F)C[C@H]1C	·	·	·	·	-9
O=C(c1ccc(F)cc1)N1C[C@H]2[C@@H](c3ccccc31)[C@@H](CO)N2Cc1ccc2c(c1)OCO2	·	·	·	·	5
CCC(=O)N1N=C(c2cccs2)CC1c1ccc(C)cc1 (configuration not stated)	1	52*	-3	-3	-4
O=C(CNC(=S)N(CCCN1CCOCC1)Cc1cccs1)NCCCN1CCOCC1	0	7	0	2	3
CCNCCC(CCC(C)C)c1ccc2c(c1)OCO2 (configuration not stated)	·	0	-4	-10	3
C#CCOCCOCCOCCNc1nc(N2CCN(C(=O)CCCCCCCCCCNC(=O)[C@H]([C@@H](C)CC)n3cc(CCCCN=C(N)N)nn3)CC2)nc(N2CCN(C(=O)CCCCCCCCCCNC(=O)[C@H](CO)n3cc(CCCCCN)nn3)CC2)n1	2	-7	·	36*	30
O=C(c1ccco1)[C@@H]1[C@@H]2C(=O)N(c3ccc(Br)cc3)C(=O)[C@@H]2C2c3ccccc3C=CN21 (some centres not stated)	3	-24	-8	32*	15
CCN1CCc2c(sc(NC(=O)c3ccc4ccccc4c3)c2C(N)=O)C1	0	41*	-19	-7	-12
O=C(CSc1ccc(F)cc1)Nc1nnc(-c2ccco2)o1	0	2	4	1	49*
